Screens (PubChem)
MBD2 inh – inhibitors of MBD2 binding to methylated DNA, primary screen, biochemical, TR-FRET, DNA-binding domain, human; Methyl-CpG-binding domain protein 2 (Homo sapiens), Q9UBB5; MBD2 binding to methylated oligonucleotide; inhibition, % at 4.4 µM; 0.31% of 370,000 active; in the data active = inhibition above about 13%
ABHD5-PLIN5 inh – ABHD5-PLIN5 interaction inhibitors, primary screen, cell lysate, split luciferase complementation, luminescence | Perilipin-5 (Homo sapiens) + 1-acylglycerol-3-phosphate O-acyltransferase ABHD5 (Homo … | Split G. princeps luciferase complementation, 4 h | inhibition, % at 4 µM | 0.78% of 360,000 active | AID 602281, 2012;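 active = inhibition above the mean inhibition across every tested compound plus 3 SD, cut at about 22% in these data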
Target sequence (Q00G26 whole entry, looked up): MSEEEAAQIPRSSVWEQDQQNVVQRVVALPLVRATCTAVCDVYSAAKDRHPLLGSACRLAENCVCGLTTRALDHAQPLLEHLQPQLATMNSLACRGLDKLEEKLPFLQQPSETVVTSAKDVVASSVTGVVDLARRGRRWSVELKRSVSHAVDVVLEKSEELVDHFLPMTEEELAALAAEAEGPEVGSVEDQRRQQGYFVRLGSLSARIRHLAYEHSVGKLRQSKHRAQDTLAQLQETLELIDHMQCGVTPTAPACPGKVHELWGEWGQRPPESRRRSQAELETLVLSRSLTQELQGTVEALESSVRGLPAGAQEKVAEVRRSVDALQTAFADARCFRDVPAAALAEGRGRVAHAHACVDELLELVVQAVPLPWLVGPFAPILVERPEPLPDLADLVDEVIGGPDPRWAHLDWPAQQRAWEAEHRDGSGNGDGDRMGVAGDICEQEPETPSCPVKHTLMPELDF
Target sequence (Q8WTS1 whole entry, looked up): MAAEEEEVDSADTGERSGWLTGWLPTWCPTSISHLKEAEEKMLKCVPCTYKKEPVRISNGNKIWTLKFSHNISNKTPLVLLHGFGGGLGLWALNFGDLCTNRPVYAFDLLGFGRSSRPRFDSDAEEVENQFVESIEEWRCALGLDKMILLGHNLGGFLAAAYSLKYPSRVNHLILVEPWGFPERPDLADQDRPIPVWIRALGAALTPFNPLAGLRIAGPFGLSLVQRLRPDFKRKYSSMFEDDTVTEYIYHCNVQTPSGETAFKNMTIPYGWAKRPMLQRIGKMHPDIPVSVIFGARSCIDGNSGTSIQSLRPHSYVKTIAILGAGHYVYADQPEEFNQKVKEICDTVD
PRMT1 inh – PRMT1 methyltransferase inhibitors, primary screen, biochemical, fluorescence polarization. recombinant PRMT1, activity-based probe fluorescence polarization. inhibition, % at 2.79 µM. 1.3% of 370,000 active. AID 652257, 2013;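 active = inhibition above about 21% made by adding two undisclosed values, limit read from the data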
LEDGF integ inh – blockers of LEDGF/p75-dependent integrase strand transfer – biochemical, TR-FRET, high throughput, primary screen. 0.64% of 370,000 active. HIV-1 integrase (with human LEDGF/p75). inhibition, % at 3.7 µM. TR-FRET IN-LEDGF/p75 DNA integration, Eu/Cy5;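 active = inhibition above the screen-wide mean plus 3 SD, cut at about 13% in these data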;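 also: signal is the Cy5 over europium emission ratio at 671 and 618 nm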
rCAG RNA binder – binders of r(CAG) RNA repeats, primary screen, biochemical, fluorescence. 1.3% of 370,000 active. AID 651821, 2012. r(CAG) RNA repeat, TO-PRO-1 dye displacement fluorescence. inhibition, % at 3 µM;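 active = inhibition above the plate cutoff, the mean of all test compounds on that plate plus 3 SD, cut at about 35% in these data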;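 also: higher means more dye released from RNA so lower well fluorescence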
UHRF1 MBD2 ctr – UHRF1 methylated DNA binding inhibitors, primary screen, counter-screen for MBD2 inhibitor project, biochemical, TR-FRET, human UHRF1, single concentration | E3 ubiquitin-protein ligase UHRF1 (Homo sapiens), Q96T88 | UHRF1 binding to methylated oligo | inhibition, % at 4.4 µM | 0.75% of 370,000 active; in the data active = inhibition above about 21%;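 also: UHRF1 SRA domain binding a hemimethylated CpG hairpin DNA probe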
rCAG bind conf – small molecules binding CAG repeat RNA – biochemical, fluorescence, confirmation; shares compounds with rCAG RNA binder; r(CAG) RNA repeat, TO-PRO-1 dye displacement fluorescence; inhibition, % at 3 µM; 70% of 4,300 active; AID 652065, 2013;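 active = inhibition above a per-plate cutoff, the mean inhibition of sample wells plus 3 SD, cut at about 35% in these data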;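 also: loss of TO-PRO-1 fluorescence as compound displaces dye from 1x1 AA loop RNA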
dCAG dye counter – displacement of TO-PRO-1 from CAG DNA duplex, counter-screen for rCAG RNA repeat binder project, biochemical, fluorescence, TO-PRO-1 dye, d(CAG) DNA oligo; shares compounds with rCAG RNA binder; d(CAG) DNA oligo TO-PRO-1 dye displacement; inhibition, % at 3 µM; 94% of 4,300 active;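 active = inhibition above its plate's cutoff, the mean test-well inhibition plus 3 SD, cut at about 4.8% in these data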;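 also: hits displace the dye from DNA and so lower well fluorescence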
DNA CAG DR – inhibitors of DNA CAG/GTC TO-PRO-1 complex, dose response, counter-screen for rCAG RNA repeat binder project, biochemical, fluorescence, TO-PRO-1 dye. shares compounds with rCAG RNA binder. IC50, µM. DNA CAG/GTC duplex TO-PRO-1 dye displacement fluorescence. 20% of 250 active. AID 686960, 2013; in the data active = IC50 below about 10 µM
Each line names hits and unclear results; the compound was inactive in the other large screens (follow-up assays come after a bar, where shown). Compounds with a hit are over-represented: about 4.1% of the library has one in this group of screens.

O=C(N[C@@H](Cc1cccnc1)C(=O)N1CCC[C@H]1C(=O)NCCc1ccccc1Cl)c1ccccc1	none (no result: ABHD5-PLIN5 inh)
O=C(C1CCCN1S(=O)(=O)c1cccc([N+](=O)[O-])c1)N1CCN(c2ccccc2)CC1 (configuration not stated)	none (no result: ABHD5-PLIN5 inh)
COC(=O)[C@H](CC(C)C)N(Cc1cn(Cc2ccc(C)cc2)nn1)S(=O)(=O)c1ccc(F)cc1Br	none (no result: ABHD5-PLIN5 inh)
C[C@H](CO)N1C[C@H](C)[C@@H](CN(C)C(=O)NC2CCCCC2)OCc2cn(nn2)CCCC1=O	none (no result: ABHD5-PLIN5 inh)
Cc1nc2ccc(S(=O)(=O)NCC(=O)NCc3cccs3)cc2s1	none (no result: ABHD5-PLIN5 inh)
CCOC(=O)c1sc(NC(=O)CSc2n[nH]c(-c3ccccc3)n2)c(C#N)c1C	rCAG RNA binder 60 | rCAG bind conf 56 | dCAG dye counter 19
O=C(CSc1nnc(SCc2cccc3ccccc23)s1)Nc1ccccc1-c1ccccc1	none (no result: ABHD5-PLIN5 inh)
COc1ccc(C(=O)N/N=C(\c2ccccc2)c2ccccn2)cc1	none
CSc1ncc(Cl)c(C(=O)C(C#N)c2nc3c(C)cc(C)cc3c(=O)[nH]2)n1 (configuration not stated)	rCAG RNA binder 62 | rCAG bind conf 81 | dCAG dye counter 50
Cc1cc(C)c2c(N)c(C(=O)NC3CCCC3)sc2n1	none
N#C/C(=N\Nc1ccc(Cl)cc1)C(=O)c1ccsc1	rCAG RNA binder 47 | rCAG bind conf 40 | dCAG dye counter 8.1
CCn1c2ccccc2c2cc(NC(=O)c3ccccc3-c3ccccc3C(=O)O)ccc21	rCAG RNA binder 75 | rCAG bind conf 65 | dCAG dye counter 26
O=C(Nc1ccccc1)Nc1nnc(Cc2ccc(F)cc2)s1	rCAG RNA binder 36 | rCAG bind conf inactive | dCAG dye counter 12
Cc1ccc(N2C(=O)CC(N(O)C3CC(=O)N(c4ccc(C)cc4)C3=O)C2=O)cc1 (configuration not stated)	none
C[C@]12CC[C@@H]3c4ccc(O)cc4CC[C@H]3[C@@H]1CC[C@@H]2O	none
COC(=O)Cc1nnn2c1[C@@H](C)[C@@H](c1ccccc1Br)O[C@@H](C)C2	none (no result: ABHD5-PLIN5 inh)
Cc1ccc(S(=O)(=O)N2[C@H](CC(=O)c3cccc4ccccc34)OC[C@@H]2C(C)C)cc1	none
Cc1noc(NS(=O)(=O)c2ccc(NC(=O)CSc3nc4c(cc3C#N)CCCCC4)cc2)c1C	rCAG RNA binder 41.7 | rCAG bind conf inactive | dCAG dye counter 8.2
O=C(COc1ccc(Br)cc1)Nc1ccc(C(=O)Nc2ccccc2C(=O)O)cc1	none
COc1ccc(N2CC(O)=C(c3nc4ccccc4s3)C2=N)cc1	none
O=C(Nc1ccc(S(=O)(=O)Nc2nccs2)cc1)C1CC(=O)N(c2ccc(Cl)cc2)C1 (configuration not stated)	rCAG RNA binder 54 | rCAG bind conf 41 | dCAG dye counter 15
O=C(CN1CCN(Cc2ccccc2Cl)CC1)N/N=C\c1ccccc1F	none (no result: ABHD5-PLIN5 inh)
COc1ccc(-c2nnc(SCC(=O)Nc3ccc(S(=O)(=O)Nc4cc(C)nc(C)n4)cc3)n2-c2ccc(OC)cc2)cc1	rCAG RNA binder 48.8 (no result: ABHD5-PLIN5 inh) | rCAG bind conf 43.6 | dCAG dye counter 15.2
O=C(Nc1ccc(S(=O)(=O)Nc2ncccn2)cc1)c1ccccc1NS(=O)(=O)c1ccc(Cl)cc1	rCAG RNA binder 42 | rCAG bind conf 66 | dCAG dye counter 26
Cc1ccc(NS(=O)(=O)c2ccc(Cl)c(NC(=S)NC(=O)C3CCCCC3)c2)cc1Cl	rCAG RNA binder 44.9 | rCAG bind conf 41.2 | dCAG dye counter 17.0
COc1ccc2[nH]c(O)c(N=NC(=O)c3ccc(NS(=O)(=O)c4cccs4)cc3)c2c1	rCAG RNA binder 36 | rCAG bind conf 57 | dCAG dye counter 25
O=C(OCC(=O)N1CCN(C(=O)c2ccco2)CC1)c1cc(-c2ccc(Cl)c(Cl)c2Cl)nc2ccccc12	none
Cc1cc(OCC(=O)NNC(=S)NC(=O)c2ccc(Br)o2)ccc1Cl	rCAG RNA binder 45 | rCAG bind conf 69 | dCAG dye counter 22 | DNA CAG DR inactive
C#CCN1CC(N(C)CCOC(=O)c2occ3ccccc23)CS1(=O)=O (configuration not stated)	none (no result: ABHD5-PLIN5 inh)
Cc1ccc(S(=O)(=O)N(C)CC(=O)N2CCN(C(=O)c3ccco3)CC2)cc1	none
Cc1ccc(OCC(=O)Nc2ccc(S(=O)(=O)Nc3onc(C)c3C)cc2)cc1	none
CCC1CCCCN1S(=O)(=O)c1ccc(NC(=O)CSc2ncccc2C(=O)O)cc1 (configuration not stated)	rCAG RNA binder 38.5 | rCAG bind conf inactive | dCAG dye counter 10.8
COc1ccc2[nH]c(C(=O)O)c(NS(=O)(=O)c3ccc(C)cc3C)c2c1	rCAG RNA binder 49 | rCAG bind conf inactive | dCAG dye counter 4.9
COc1ccccc1/C=C1\SC(=S)N(NS(=O)(=O)c2ccccc2)C1=O	rCAG RNA binder 69 | rCAG bind conf 69 | dCAG dye counter 22
COc1ccc(-c2nnc(SCC(=O)Nc3ccc(C(=O)O)cc3)n2-c2ccc(Cl)cc2)cc1	rCAG RNA binder 46.5 | rCAG bind conf 49.6 | dCAG dye counter 15.2
Cc1cc(N2C(=O)C(O)=C(C(=O)c3cc4ccccc4o3)C2c2cccc(Br)c2)no1 (configuration not stated)	rCAG RNA binder 69.5 | rCAG bind conf 79.3 | dCAG dye counter 45.8
O=C(Cn1c(-c2cncs2)nc2ccccc21)N1CCOCC1	none (no result: ABHD5-PLIN5 inh)
CCC(Sc1nc(C)cc(=O)[nH]1)C(=O)Nc1nc(-c2ccccc2)cs1 (configuration not stated)	rCAG RNA binder 49 | rCAG bind conf 60 | dCAG dye counter 23
O=C(O)CN1C(=O)/C(=C\c2cc([N+](=O)[O-])ccc2OCc2ccccc2Cl)SC1=S	rCAG RNA binder 86 | rCAG bind conf 85 | dCAG dye counter 54
